# Inconclusive results are not listed. Active and inactive are the calls of the source. Unless noted, calls follow the shape of the dose curve; as a rule, active = well fitted curve in the direction sought with a large enough effect; inconclusive = small, poorly fitted or top-dose-only effect, or another doubt; inactive = no such curve, though single readings can be large; an effect the other way counts as inactive or inconclusive.
# Columns and labels:
# [1] = qHTS assay for cell viability of the p53RE-bla HCT-116 cell line (AID 743292); also: % is scaled to controls: 0 for no effect and ±100 for the full control effect; nearly all actives have a fitted effect of over 55% in size
# How it was run: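 Luminescent ATP quantitation (CellTiter-Glo) served as the viability read-out; reagent was added after 16 h compound exposure at 37 C and read after 30 min at room temperature. Cells: p53RE-bla HCT-116, 4,000 per well.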
# [2] = qHTS assay to identify small molecule inhibitors of chordoma cells - UCH-2 (AID 1259356); also: % is scaled to controls: 0 for no effect and ±100 for the full control effect
# [3] = qHTS profiling for inhibitors of Plasmodium falciparum (3D7) proliferation (AID 743322; call rule not given here;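 also: infected erythrocytes exposed to compound for 72 h before lysis; 100% = DMSO vehicle wells and 0% = 0.29 µM artemisinin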); conditions: P. falciparum 3D7 proliferation; at 28.7 µM (top of the series) unless noted
# How it was run: (§1)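 Erythrocytes infected with P. falciparum (0.3% parasitemia, 2.5% hematocrit) incubated with compounds 72 h at 37 C, 5% CO2. Lysis with saponin/Triton buffer containing SYBR Green I, overnight at room temperature in the dark; DNA fluorescence (485/535 nm) normalised to 0.29 uM artemisinin and DMSO.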
# [4] = qHTS profiling for inhibitors of Plasmodium falciparum (DD2) proliferation (AID 743323; call rule not given here); conditions: lower = more inhibition; at 28.7 µM (top of the series) unless noted
# How it was run: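 P. falciparum Dd2-infected erythrocytes (0.3% parasitemia, 2.5% hematocrit) exposed 72 h at 37 C, 5% CO2. Lysis with SYBR Green, overnight at room temperature, fluorescence 485/535 nm; normalized to 0.29 uM artemisinin and DMSO.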
# [5] = qHTS profiling for inhibitors of Plasmodium falciparum (HB3) proliferation (AID 743324); conditions: Plasmodium falciparum HB3 blood-stage proliferation; at 28.7 µM (top of the series) unless noted;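 also: 100% = DMSO vehicle wells and 0% = artemisinin-treated control wells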
# How it was run: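 P. falciparum HB3 grown in erythrocytes (0.3% parasitemia, 2.5% hematocrit final) with compound for 72 h at 37 C, 5% CO2. Parasite DNA detected by SYBR Green after saponin/triton lysis overnight; normalized to 0.29 uM artemisinin and DMSO.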
# [6] = qHTS profiling of the MIPE4 collection as inhibitors of Plasmodium falciparum (3D7) proliferation (AID 743344; call rule not given here;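 also: scaled between DMSO vehicle wells and 0.29 µM artemisinin as full inhibition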); conditions: P. falciparum 3D7 in erythrocytes, SYBR Green DNA fluorescence, 72 h; at 28.5 µM (top of the series) unless noted
# How it was run: as §1
# [7] = qHTS profiling of the MIPE4 collection as inhibitors of Plasmodium falciparum (DD2) proliferation (AID 743345; call rule not given here); conditions: P. falciparum Dd2 in erythrocytes, SYBR Green DNA, 72 h; at 28.5 µM (top of the series) unless noted
# How it was run: as §1
# [8] = qHTS profiling of the MIPE4 collection as inhibitors of Plasmodium falciparum (DD2) proliferation (Rep 2) (AID 743346; call rule not given here); conditions: P. falciparum Dd2 in erythrocytes, SYBR Green DNA, 72 h; at 28.5 µM (top of the series) unless noted
# How it was run: as §1
# [9] = qHTS profiling of the MIPE4 collection as inhibitors of Plasmodium falciparum (HB3) proliferation (AID 743347; call rule not given here;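 also: plate controls were DMSO vehicle wells for no effect and artemisinin wells for full effect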); conditions: P. falciparum HB3 in erythrocytes, SYBR Green DNA, 72 h; at 28.5 µM (top of the series) unless noted
# How it was run: as §1
smiles,measurement,setting,value
CCCCC(CC)COC(=O)CC(C(=O)OCC(CC)CCCC)S(=O)(=O)O (stereo not given),outcome,[1],inactive
same,Potency,[2],inactive
CCCCCCCC/C=C\CCCCCCCC(=O)O,outcome,[1],inactive
CCCCCCCC(=O)O,outcome,[1],inactive
same,Potency,[2],inactive
CC1(C)C(C=C(Cl)Cl)C1C(=O)OCc1cccc(Oc2ccccc2)c1 (stereo not given),outcome,[1],inactive
same,Potency,[2],inactive
CCOc1ccc2c(c1)C(C)=CC(C)(C)N2,outcome,[1],inactive
CC1=CCC(C(C)(C)O)CC1 (stereo not given),outcome,[1],inactive
same,Potency,[2],inactive
CC(O)CO (stereo not given),outcome,[1],inactive
Cc1nnc(C(C)C)n1C1CC2CCC(C1)N2CC[C@H](NC(=O)C1CCC(F)(F)CC1)c1ccccc1 (stereo not given in full),remaining parasite growth % (stronger effect = lower value),[3],111%
same,"activity, percent of control",[4],102%
same,"remaining proliferation (% of control), lower = more inhibition",[5],96.7%
CC[C@@H](C(=O)O)C1CC[C@H](C)C([C@@H](C)[C@H](O)[C@H](C)C(=O)[C@H](CC)C2O[C@]3(C=C[C@@H](O)[C@]4(CC[C@@](C)(C5CC[C@](O)(CC)[C@H](C)O5)O4)O3)[C@H](C)C[C@@H]2C)O1 (stereo not given in full),remaining parasite growth % (stronger effect = lower value),[3],-3.05%
same,"activity, percent of control",[4],-0.726%
same,"remaining proliferation (% of control), lower = more inhibition",[5],-1.24%
O=S(=O)(O)O,outcome,[1],inactive
same,Potency,[2],inactive
CCC1(Cc2ccc(N)cc2)CCC(=O)NC1=O (stereo not given),remaining parasite growth % (stronger effect = lower value),[3],99.6% [at 57.5 µM]
same,"activity, percent of control",[4],97.2% [at 57.5 µM]
same,"remaining proliferation (% of control), lower = more inhibition",[5],89.8% [at 57.5 µM]
CC(C)N=c1cc2n(-c3ccc(Cl)cc3)c3ccccc3nc-2cc1Nc1ccc(Cl)cc1,"parasite growth, % of DMSO control",[6],10.9%
same,"parasite growth remaining, % of DMSO control (lower = more inhibition)",[7],7.22%
same,"parasite growth, % of control (lower = inhibition)",[8],166%
same,"growth, % of control",[9],47.5%
CCC(=O)NCCC1CCc2ccc3c(c21)CCO3 (stereo not given),Potency,[2],inactive
CCCCC/C=C\C/C=C\CCCCCCCC(=O)O,outcome,[1],inactive
CCCCCCCCCCCCCCCCCCOP(=O)([O-])OC1CC[N+](C)(C)CC1,remaining parasite growth % (stronger effect = lower value),[3],98.6% [at 18.4 µM]
same,"activity, percent of control",[4],114% [at 18.4 µM]
same,"remaining proliferation (% of control), lower = more inhibition",[5],112% [at 18.4 µM]
CN(NC(=O)CC(=O)NN(C)C(=S)c1ccccc1)C(=S)c1ccccc1,remaining parasite growth % (stronger effect = lower value),[3],2.19% [at 57.5 µM]
same,"activity, percent of control",[4],4.04% [at 57.5 µM]
same,"remaining proliferation (% of control), lower = more inhibition",[5],5.46%
NC(=O)Nc1cc(-c2ccc(CN3CCOCC3)c(F)c2)sc1C(=O)N[C@H]1CCCNC1,remaining parasite growth % (stronger effect = lower value),[3],3.88%
same,"activity, percent of control",[4],1.39%
same,"remaining proliferation (% of control), lower = more inhibition",[5],2.42%
CCCC(=O)Nc1ncnc2c1ncn2[C@@H]1O[C@@H]2COP(=O)(O)O[C@H]2[C@H]1OC(=O)CCC,Potency,[2],inactive
CCOc1cc2ncc(C#N)c(Nc3ccc(OCc4ccccn4)c(Cl)c3)c2cc1NC(=O)/C=C/CN(C)C,remaining parasite growth % (stronger effect = lower value),[3],-0.375%
same,"activity, percent of control",[4],5.17%
same,"remaining proliferation (% of control), lower = more inhibition",[5],-0.513%
C[C@@H]1CCN(C(=O)CC#N)C[C@@H]1N(C)c1ncnc2[nH]ccc12,remaining parasite growth % (stronger effect = lower value),[3],95.6%
same,"activity, percent of control",[4],99.8%
same,"parasite growth, % of DMSO control",[6],84%
same,"parasite growth remaining, % of DMSO control (lower = more inhibition)",[7],103%
same,"parasite growth, % of control (lower = inhibition)",[8],78.4%
same,"growth, % of control",[9],96.8%
CCC1(O)CC2CN(CCc3c([nH]c4ccccc34)[C@@](C(=O)OC)(c3cc4c(cc3OC)N(C=O)[C@H]3[C@](O)(C(=O)OC)[C@H](OC(C)=O)[C@]5(CC)C=CCN6CC[C@]43[C@@H]65)C2)C1 (stereo not given in full),remaining parasite growth % (stronger effect = lower value),[3],8.01%
same,"activity, percent of control",[4],13.7%
same,"remaining proliferation (% of control), lower = more inhibition",[5],8.78%
